Source: PubChem BioAssay (Tox21)
Where “and” joins values, the source holds several entries; their conditions need not be identical. Equal values may be shown once. Inconclusive results are not listed. The source holds several records for some structures; these can differ, active in one and inactive in another. Calls of active or inactive are those of the source. Unless noted, the call rests on the fitted dose curve; in most records, active means well fitted curve in the direction sought with a large enough effect in the repeat runs; inconclusive means weak or mixed curves; inactive means no such curve, though single readings can be large; an effect the other way counts as inactive or inconclusive.

Legend:
[1] = biological target: Thyrotropin receptor (Homo sapiens) (UniProt P16473); test: qHTS assay to identify small molecule agonists of the thyroid stimulating hormone receptor (TSHR) signaling pathway (AID 1224843; calls by dose curve; further: nearly all actives have a fitted effect of over 45% in size; further: potency means the concentration at half of the fitted maximal effect)
In short: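 Agonist-mode screen: TSHR HEK293 cells received test chemicals for half an hour at room temperature, then HTRF cAMP detection reagents for one hour prior to fluorescence measurement. Each chemical ran as a 15-concentration series, triplicated.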

[2] = qHTS assay to identify small molecule agonists of the hypoxia (HIF-1) signaling pathway - cell viability counter screen (AID 1224844; calls by dose curve; further: nearly all actives have a fitted effect of over 50% in size; further: potency means the concentration at half of the fitted maximal effect)
In short: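 Cytotoxicity was measured in parallel with the HRE-driven beta-lactamase readout: after 17 hrs of compound exposure at 37C, HRE-bla ME-180 cells received CellTiter-Glo and luminescence was recorded 30 min later.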

[3] = qHTS assay to identify small molecule agonists of the hypoxia (HIF-1) signaling pathway (AID 1224846; active means well fitted activation curve with a large enough effect in the signal ratio in the repeat runs, not every such curve was filed as active; the % refers to the signal ratio)
In short: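 Compounds from the Tox21 10K library, dissolved in DMSO, are tested for induction of a hypoxia response element–controlled beta-lactamase reporter in ME-180 cells. Exposure lasts 17 hrs at 37C after a 5 hr settling period, followed by CCF4-AM FRET substrate.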

[4] = qHTS assay to identify small molecule agonists of H2AX - cell viability counter screen (AID 1224847; calls by dose curve; further: nearly all actives have a fitted effect of over 30% in size; further: potency means the concentration at half of the fitted maximal effect)
In short: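 For this counter screen, overnight-attached CHO-K1 cells received test compounds (15 concentrations, 0.76% DMSO final); 3 hr later at 37C, CellTiter-Glo reagent was added and luminescence recorded after 30 min at room temperature.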

[5] = qHTS assay to identify small molecule antagonists of the estrogen related receptor (ERR) signaling pathway from Tox21 library (AID 1224848); further: nearly all actives have a fitted effect of over 50% in size; further: potency means the concentration at half of the fitted maximal effect
In short: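 Quantitative high-throughput format: ERR reporter cells (2,000/well) pre-incubated 6 h, treated 18 h at 37 C with compounds in DMSO alongside positive and negative controls, then read by ONE-Glo luminescence.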

[6] = qHTS assay to identify small molecule agonists of the estrogen related receptor (ERR) signaling pathway from Tox21 library (AID 1224849; calls by dose curve; further: nearly all actives have a fitted effect of over 15% in size); settings: ERR reporter cell line, ONE-Glo luciferase, 18 h
In short: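 Cells carrying the ERR reporter were plated and allowed to settle for 6 h, exposed to library compounds for 18 h at 37 C, then lysed with ONE-Glo and luminescence measured.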

[7] = qHTS RealTime-Glo MT Cell Viability Assay in HepG2 cells - 24 hour (AID 1224867); further: nearly all actives have a fitted effect of over 50% in size; further: potency means the concentration at half of the fitted maximal effect
In short: (§1)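 Viability was tracked continuously by NanoLuc luminescence from prosubstrate reduced by living HepG2 cells, at successive time points over 40 h of compound exposure. Cells with reagent were preincubated 5 h at 37 °C before compound addition.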

[8] = A CellTox Green Cytotoxicity Assay to monitor cytotoxicity in HEK293 cells - 0 hour (AID 1224869); further: nearly all actives have a fitted effect of over 50% in size
In short: (§2)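 Cells (HEK293, 600/well) and dye reagent are dispensed together. After 5 h at 37 C, 23 nL compound is pinned in. Plates stay at 37 C for 40 h with fluorescence read at 0h, 8h, 16h, 24h, 32h and 40h.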

[9] = qHTS RealTime-Glo MT Cell Viability Assay in HepG2 cells - 40 hour (AID 1224870); further: nearly all actives have a fitted effect of over 50% in size; further: potency means the concentration at half of the fitted maximal effect
In short: (§3)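 HepG2 cells (600/well) mixed with RealTime-Glo MT reagent, settled 5 h at 37 C/5% CO2 before compound addition. Nonlytic NanoLuc luminescence from viable-cell prosubstrate reduction read repeatedly during 40 h treatment at 37 C.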

[10] = A CellTox Green Cytotoxicity Assay to monitor cytotoxicity in HEK293 cells - 40 hour (AID 1224871); further: nearly all actives have a fitted effect of over 45% in size; further: potency means the concentration at half of the fitted maximal effect
In short: as §2

[11] = qHTS RealTime-Glo MT Cell Viability Assay in HEK293 cells - 16 hour (AID 1224872); further: nearly all actives have a fitted effect of over 50% in size; further: potency means the concentration at half of the fitted maximal effect
In short: (§4)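 Viability tracked continuously by luminescence as live cells reduce a prosubstrate for NanoLuc; HEK293 cells preincubated 5 h, compound-treated at 37 C, and read at 0, 8, 16, 24, 32 and 40 h.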

[12] = qHTS RealTime-Glo MT Cell Viability Assay in HepG2 cells - 8 hour (AID 1224873); further: nearly all actives have a fitted effect of over 55% in size
In short: as §3

[13] = qHTS RealTime-Glo MT Cell Viability Assay in HEK293 cells - 40 hour (AID 1224874); settings: RealTime-Glo luminescence; max response: stronger effect = lower value; further: nearly all actives have a fitted effect of over 50% in size; further: potency means the concentration at half of the fitted maximal effect
In short: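 Real-time viability in HEK293: signal arises when living cells convert a prosubstrate for NanoLuc in the medium, so luminescence tracks viable cell number. Compound (23 nL, DMSO) added 5 h post-seeding; kinetic reads at 0–40 h, 37 C.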

[14] = A CellTox Green Cytotoxicity Assay to monitor cytotoxicity in HepG2 cells - 16 hour (AID 1224876); further: nearly all actives have a fitted effect of over 45% in size; further: potency means the concentration at half of the fitted maximal effect
In short: (§5)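 Cells and non-lytic dye reagent are dispensed together (600 HepG2 cells/well) and incubated 5 h before DMSO compound transfer. Kinetic fluorescence is then recorded in the same wells during 40 h at 37 C.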

[15] = qHTS RealTime-Glo MT Cell Viability Assay in HepG2 cells - 32 hour (AID 1224877); further: nearly all actives have a fitted effect of over 55% in size; further: potency means the concentration at half of the fitted maximal effect
In short: as §1

[16] = A CellTox Green Cytotoxicity Assay to monitor cytotoxicity in HepG2 cells - 24 hour (AID 1224878); further: nearly all actives have a fitted effect of over 45% in size; further: potency means the concentration at half of the fitted maximal effect
In short: as §5

[17] = A CellTox Green Cytotoxicity Assay to monitor cytotoxicity in HepG2 cells - 40 hour (AID 1224879); further: nearly all actives have a fitted effect of over 40% in size; further: potency means the concentration at half of the fitted maximal effect
In short: as §5

[18] = qHTS RealTime-Glo MT Cell Viability Assay in HEK293 cells - 32 hour (AID 1224868); further: nearly all actives have a fitted effect of over 50% in size; further: potency means the concentration at half of the fitted maximal effect
In short: as §4

[19] = A CellTox Green Cytotoxicity Assay to monitor cytotoxicity in HEK293 cells - 24 hour (AID 1224875); further: nearly all actives have a fitted effect of over 45% in size; further: potency means the concentration at half of the fitted maximal effect
In short: as §2

[20] = qHTS assay to identify small molecule agonists of H2AX (AID 1224845; active means well fitted activation curve with a large enough effect in the signal ratio in the repeat runs, not every such curve was filed as active; the % refers to the signal ratio)
In short: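 Wild-type CHO-K1 cells, plated overnight, exposed 3hr at 37C to 15 concentrations (0.76% DMSO final). Lysed, then HTRF anti-pH2AX (S139) cryptate and anti-H2AX-d2 antibodies, 24 hr room temperature; 665/620 nm emission read.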

[21] = at 92.4 µM (top of the series) unless noted
On the % scale 0 is the no-effect control and ±100 the full control effect.

Thyrotropin receptor (Homo sapiens), sequence (P16473 whole entry, looked up): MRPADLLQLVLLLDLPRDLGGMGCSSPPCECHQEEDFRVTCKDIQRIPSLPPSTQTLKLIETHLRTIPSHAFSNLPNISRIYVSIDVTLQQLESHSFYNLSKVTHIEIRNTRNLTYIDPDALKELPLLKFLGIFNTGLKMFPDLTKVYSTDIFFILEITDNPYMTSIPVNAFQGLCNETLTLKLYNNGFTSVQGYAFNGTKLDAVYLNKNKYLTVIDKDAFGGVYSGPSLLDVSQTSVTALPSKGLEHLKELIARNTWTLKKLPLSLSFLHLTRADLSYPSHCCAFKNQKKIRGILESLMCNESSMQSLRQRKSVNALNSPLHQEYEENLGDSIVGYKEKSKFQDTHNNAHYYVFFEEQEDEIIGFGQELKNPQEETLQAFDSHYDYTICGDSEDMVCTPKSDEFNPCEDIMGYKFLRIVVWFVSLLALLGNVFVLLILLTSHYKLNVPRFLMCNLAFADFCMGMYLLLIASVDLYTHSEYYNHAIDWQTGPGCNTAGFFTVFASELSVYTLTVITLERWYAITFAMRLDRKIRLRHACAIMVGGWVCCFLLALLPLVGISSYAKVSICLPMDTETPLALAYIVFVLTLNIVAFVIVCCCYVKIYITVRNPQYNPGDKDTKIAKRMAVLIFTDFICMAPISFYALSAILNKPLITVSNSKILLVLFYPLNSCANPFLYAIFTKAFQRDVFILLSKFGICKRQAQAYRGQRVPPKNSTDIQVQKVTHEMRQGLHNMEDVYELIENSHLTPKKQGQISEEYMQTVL

CC(C)=CCCC(C)CC(=O)O (stereo unspecified)
inactive: Potency [1] | Potency [2] | outcome [3] | Potency [4] | Potency [5] | activity change, positive = activation [6, 21] 3.83% | Potency [7] | Potency [8] | Potency [9] | Potency [10] | Potency [11] | Potency [12] | max response [13] 2.41% | Potency [14] | Potency [15] | Potency [16] | Potency [17]

COc1cc(C(=O)N2CCCCCCC2)cc(OC)c1OC
inactive: Potency [1] | Potency [2] | outcome [3] | Potency [4] | Potency [5] | activity change, positive = activation [6, 21] 8.77% [at 42.5 µM] | Potency [7] | Potency [18] | Potency [8] | Potency [9] | Potency [10] | Potency [11] | Potency [12] | max response [13] 9.63% | Potency [19] | Potency [14] | Potency [16] | Potency [17]

C=C(C)C(=O)OCCCCCCCC(C)C
inactive: Potency [1] | Potency [2] | outcome [3] | Potency [4] | Potency [5] | activity change, positive = activation [6, 21] 2.01% | Potency [7] | Potency [8] | Potency [9] | Potency [10] | Potency [11] | Potency [12] | max response [13] -8.22% | Potency [19] | Potency [15] | Potency [16] | Potency [17]

O=c1[nH]c(=O)n([C@H]2C[C@H](O)[C@@H](CO)O2)cc1I
inactive: Potency [1] | Potency [2] | Potency [4] | Potency [5] | activity change, positive = activation [6, 21] 11% [at 42.5 µM] | Potency [7] | Potency [18] | Potency [8] | Potency [9] | Potency [10] | Potency [11] | Potency [12] | Potency [19] | Potency [14] | Potency [15] | Potency [16] | Potency [17]

CCOC(=O)c1c(C)n(C)c2ccc(O)cc12
inactive: Potency [1] | Potency [2] | outcome [3] | Potency [4] | Potency [5] | Potency [7] | Potency [18] | Potency [8] | Potency [9] | Potency [10] | Potency [11] | Potency [12] | max response [13] -25.6% | Potency [19] | Potency [14] | Potency [15] | Potency [16] | Potency [17]

CN(C)CCCN1c2ccccc2CCc2ccc(Cl)cc21
active: Potency [2] 49 µM | Potency [4] 113 µM | Potency [5] 68.6 µM | Potency [7] 49 µM and 23.9 µM | Potency [18] 34.7 µM and 21.3 µM | Potency [9] 43.6 µM | Potency [10] 49 µM and 26.8 µM | Potency [11] 43.6 µM | Potency [13] 34.7 µM and 21.3 µM | Potency [19] 49 µM and 23.9 µM | Potency [14] 54.9 µM and 21.3 µM | Potency [15] 49 µM and 23.9 µM | Potency [16] 38.9 µM and 23.9 µM | Potency [17] 34.7 µM and 23.9 µM
inactive: Potency [1] | activity change, positive = activation ([6]; at 42.5 µM (top of the series)) -18.5% | activity change, positive = activation ([6]; at 92.4 µM (top of the series)) -78.1% | Potency [8]

CC(C)c1cc2c(cc1S(=O)(=O)O)[C@@]1(C)CCC[C@@](C)(C(=O)O)[C@@H]1CC2
inactive: Potency [1] | Potency [2] | outcome [3] | Potency [4] | Potency [5] | Potency [7] | Potency [18] | Potency [9] | Potency [10] | Potency [11] | Potency [12] | max response [13] 1.39% | Potency [19] | Potency [14] | Potency [15] | Potency [16] | Potency [17]

NS(=O)(=O)c1ccc(C(=O)O)cc1
inactive: Potency [1] | Potency [2] | Potency [4] | Potency [5] | activity change, positive = activation [6, 21] 9.6% [at 42.5 µM] | Potency [7] | Potency [18] | Potency [8] | Potency [9] | Potency [10] | Potency [11] | Potency [12] | max response [13] -0.921% | Potency [19] | Potency [15] | Potency [16] | Potency [17]

COC(=O)[C@@H](N)Cc1ccc(O)c(O)c1
inactive: Potency [1] | Potency [2] | outcome [3] | Potency [4] | Potency [5] | Potency [7] | Potency [18] | Potency [8] | Potency [9] | Potency [10] | Potency [11] | Potency [12] | Potency [19] | Potency [15] | Potency [16] | Potency [17]

N=c1nc(N2CCCCC2)cc(N)n1O
inactive: Potency [1] | Potency [2] | Potency [4] | Potency [7] | Potency [8] | Potency [9] | Potency [10] | Potency [11] | Potency [12] | max response [13] -2.32% | Potency [19] | Potency [14] | Potency [15] | Potency [16] | Potency [17]

COc1ccc2c(c1)c(CC(=O)OCC(=O)O)c(C)n2C(=O)c1ccc(Cl)cc1
inactive: Potency [1] | Potency [2] | outcome [3] | Potency [4] | Potency [5] | activity change, positive = activation [6, 21] 3.06% [at 42.5 µM] | Potency [7] | Potency [18] | Potency [8] | Potency [9] | Potency [10] | Potency [11] | Potency [12] | Potency [14] | Potency [16] | Potency [17]

COC(=O)C1=C(C)NC(C)=C(C(=O)OC)C1c1ccccc1[N+](=O)[O-]
54.5 µM (active) and inactive: Potency [1]
inactive: Potency [4] | Potency [5] | activity change, positive = activation ([6]; at 42.5 µM (top of the series)) -8.97% | activity change, positive = activation ([6]; at 92.4 µM (top of the series)) -13.3% | Potency [7] | Potency [8] | Potency [9] | Potency [10] | Potency [11] | Potency [19] | Potency [14] | Potency [15] | Potency [16] | Potency [17]
49 µM (active) and inactive: Potency [2]

CCN(CC)CCNC(=O)c1cc(S(C)(=O)=O)ccc1OC
inactive: Potency [1] | Potency [2] | Potency [4] | Potency [7] | Potency [18] | Potency [8] | Potency [9] | Potency [11] | Potency [12] | max response [13] 3.02% | Potency [14] | Potency [15] | Potency [16] | Potency [17]

COCCCOCCCOC
inactive: Potency [1] | outcome [20] | outcome [3] | Potency [4] | Potency [5] | Potency [7] | Potency [18] | Potency [9] | Potency [10] | Potency [11] | Potency [12] | max response [13] 6.62% | Potency [19] | Potency [14] | Potency [15]
